Measured values from PubChem BioAssay (NCI).
Compounds without any hit were thinned out: in the full panel of roughly 79,000, 15% have a hit. Activity calls are given as the source filed them. No stated cut-off is given here; in the data, active means growth inhibition above about 70%; inactive means the rest.

Assays:
[1] = NCI Yeast Anticancer Drug Screen. Data for the rad52 strain (AID 147);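 further: 0% = growth of vehicle-treated control cultures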; details: S. cerevisiae rad52 mutant growth inhibition, hits give high values
How it was run: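 Read-out: growth inhibition versus vehicle-treated controls. Cells were a DNA repair-deficient yeast strain treated with compounds.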

[2] = NCI Yeast Anticancer Drug Screen. Data for the wt1 strain (AID 149);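 further: 0% = growth of vehicle-treated wt1 cultures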; details: S. cerevisiae wt1 strain (SPY 50644) growth inhibition, hits give high values
How it was run: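 Yeast wt1 strain exposed to compounds; growth inhibition measured relative to vehicle-treated controls.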

[3] = NCI Yeast Anticancer Drug Screen. Data for the rad50EPP+ strain (AID 151);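 further: 0% = growth of vehicle-treated control cultures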; details: S. cerevisiae rad50 mutant strain, hits give high values
How it was run: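 Growth inhibition read against vehicle controls in rad50EPP+ yeast, a strain altered in DNA damage repair, after compound exposure.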

[4] = NCI Yeast Anticancer Drug Screen. Data for the mgt1 strain (AID 153); details: S. cerevisiae mgt1 mutant growth inhibition, hits give high values
How it was run: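 mgt1 yeast grown with test compound; read-out is growth inhibition versus vehicle-treated cultures.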

[5] = NCI Yeast Anticancer Drug Screen. Data for the rad50 strain (AID 155);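 further: 0% = growth of vehicle-only cultures of the same strain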; details: S. cerevisiae rad50 strain growth inhibition, hits give high values
How it was run: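 Yeast carrying a defined DNA repair defect were exposed to test compounds, and growth was compared with vehicle-treated controls to give percent inhibition.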

[6] = NCI Yeast Anticancer Drug Screen. Data for the mec2-1 strain (AID 157); details: S. cerevisiae mec2-1 strain, hits give high values
How it was run: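 Yeast mec2-1 mutant treated with compound. Readout: growth inhibition vs vehicle controls.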

[7] = NCI Yeast Anticancer Drug Screen. Data for the rad14 strain (AID 159);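 further: 0% = growth of vehicle-treated control cultures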; details: S. cerevisiae rad14 strain growth inhibition, hits give high values
How it was run: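 Yeast cells carrying a defined DNA-repair defect were exposed to compounds, and growth inhibition was calculated relative to vehicle-treated control cultures.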

[8] = NCI Yeast Anticancer Drug Screen. Data for the sgs1 mgt1 strain (AID 161);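 further: 0% = growth of cultures given vehicle only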; details: S. cerevisiae sgs1 mgt1 strain, hits give high values
How it was run: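 Inhibition of yeast growth, normalised to vehicle-treated controls, is reported for a strain bearing genetic alterations in DNA damage repair.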

[9] = NCI Yeast Anticancer Drug Screen. Data for the CLN2oe strain (AID 163);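 further: 0% = growth of vehicle-only control cultures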; details: S. cerevisiae CLN2oe strain, hits give high values
How it was run: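 Read-out: yeast growth inhibition, expressed relative to vehicle-only controls. The strain bears an engineered cell-cycle alteration.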

[10] = NCI Yeast Anticancer Drug Screen. Data for the cln2 rad14 strain (AID 165);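 further: 0% = growth equal to vehicle treated cultures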; details: S. cerevisiae cln2 rad14 strain, hits give high values
How it was run: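 cln2 rad14 yeast strain; compound exposure; growth inhibition read vs vehicle controls.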

[11] = NCI Yeast Anticancer Drug Screen. Data for the wt2 strain (AID 169);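 further: 0% = growth of vehicle-treated yeast cultures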; details: S. cerevisiae wt2 strain growth inhibition, hits give high values
How it was run: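 Read-out: growth inhibition versus vehicle-treated control cultures after compound exposure of the yeast strain.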

[12] = NCI Yeast Anticancer Drug Screen. Data for the mlh1 strain (AID 171);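 further: 0% = growth of vehicle-treated control cultures of the same strain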; details: S. cerevisiae mlh1 strain growth inhibition, hits give high values
How it was run: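 Read-out: growth inhibition versus vehicle controls. Strain: engineered yeast with a defined DNA repair or cell cycle defect, compound-treated.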

[13] = NCI Yeast Anticancer Drug Screen. Data for the sgs1 strain (AID 173);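 further: 0% = growth of vehicle-only control cultures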; details: S. cerevisiae sgs1 mutant, hits give high values
How it was run: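 Read-out: yeast growth inhibition relative to vehicle controls, following compound exposure of a strain with a defined DNA repair/cell cycle alteration.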

[14] = NCI Yeast Anticancer Drug Screen. Data for the mlh1 rad18 strain (AID 175); details: S. cerevisiae mlh1 rad18 strain growth inhibition, hits give high values
How it was run: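 Yeast w/ defined DNA-repair lesions; compound exposure; growth vs vehicle controls → % inhibition.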

[15] = NCI Yeast Anticancer Drug Screen. Data for the rad18 strain (AID 177); details: S. cerevisiae rad18 mutant growth inhibition, hits give high values
How it was run: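 Readout: growth inhibition vs vehicle controls. Cells: genetically altered yeast strain, DNA repair defect.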

[16] = NCI Yeast Anticancer Drug Screen. Data for the bub3 strain (AID 167); details: S. cerevisiae bub3 mutant strain, hits give high values
How it was run: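 Compounds were applied to a genetically altered yeast strain carrying a cell-cycle control defect. Growth inhibition was scored against vehicle-treated controls.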

[17] = at 5.0 µM (retest, dose inferred, filed as 0.5)
[18] = at 50.0 µM (retest, dose inferred, filed as 5.0)

Measured: growth inhibition

CC(=O)CCC1=C(C)C(=O)C(=O)C(C)=C1O
active: [1]; at 100.0 µM 91% | [2]; at 100.0 µM 80% | [4]; at 100.0 µM 80% | [5]; at 100.0 µM 89% | [6]; at 100.0 µM 83% | [7]; at 100.0 µM 85% | [9]; at 100.0 µM 74% | [11]; at 100.0 µM 94% | [12]; at 100.0 µM 96% | [13]; at 100.0 µM 91% | [15]; at 100.0 µM 90%
inactive: [1]; at 1.2 µM -2% | [1]; at 3.7 µM -3% | [1]; at 11.0 µM -4% | [1]; at 33.0 µM 20% | [2]; at 1.2 µM -4% | [2]; at 3.7 µM -8% | [2]; at 11.0 µM -3% | [2]; at 33.0 µM 7% | [3]; at 1.2 µM -2% | [3]; at 3.7 µM -1% | [3]; at 11.0 µM 0% | [3]; at 33.0 µM 7% | [3]; at 100.0 µM 16% | [4]; at 1.2 µM -17% | [4]; at 3.7 µM 0% | [4]; at 11.0 µM 4% | [4]; at 33.0 µM 8% | [5]; at 1.2 µM 0% | [5]; at 3.7 µM 9% | [5]; [17] -6% | [5]; at 11.0 µM 14% | [5]; at 33.0 µM 34% | [5]; [18] 42% | [5]; at 50.0 µM 7.5% | [6]; at 1.2 µM -3% | [6]; at 3.7 µM -6% | [6]; [17] -4% | [6]; at 11.0 µM -9% | [6]; at 33.0 µM 13% | [6]; [18] 12% | [6]; at 50.0 µM 34.7% | [7]; at 1.2 µM -2% | [7]; at 3.7 µM -1% | [7]; at 11.0 µM 5% | [7]; at 33.0 µM 27% | [8]; [17] 6% | [8]; [18] 25% | [8]; at 50.0 µM 39% | [9]; at 1.2 µM 1% | [9]; at 3.7 µM 7% | [9]; at 11.0 µM 7% | [9]; at 33.0 µM 20% | [10]; [17] -6% | [10]; [18] 16% | [10]; at 50.0 µM 14.1% | [11]; at 1.2 µM -3% | [11]; at 3.7 µM -3% | [11]; at 11.0 µM -1% | [11]; at 33.0 µM 23% | [12]; at 1.2 µM -5% | [12]; at 3.7 µM -3% | [12]; at 11.0 µM -23% | [12]; at 33.0 µM 13% | [13]; at 1.2 µM -3% | [13]; at 3.7 µM -6% | [13]; at 11.0 µM -2% | [13]; at 33.0 µM 22% | [14]; [17] -28% | [14]; [18] 46% | [14]; at 50.0 µM 20.4% | [15]; at 1.2 µM -4% | [15]; at 3.7 µM -7% | [15]; at 11.0 µM -3% | [15]; at 33.0 µM 14%

N#CCCC1C(C#N)C2(Cl)CC1(Cl)C(Cl)=C2Cl (stereo not drawn)
inactive: [1]; at 1.2 µM -15% | [1]; at 3.7 µM -6% | [1]; at 11.0 µM -2% | [2]; at 1.2 µM -1% | [2]; at 3.7 µM 8% | [2]; at 11.0 µM 1% | [2]; at 33.0 µM 61% | [3]; at 1.2 µM -4% | [3]; at 3.7 µM -20% | [3]; at 11.0 µM -22% | [3]; at 33.0 µM 4% | [4]; at 1.2 µM -38% | [4]; at 3.7 µM -46% | [4]; at 11.0 µM -38% | [4]; at 33.0 µM 6% | [5]; at 1.2 µM -10% | [5]; at 3.7 µM 7% | [5]; [17] -23% | [5]; at 11.0 µM 1% | [6]; at 1.2 µM -29% | [6]; at 3.7 µM -8% | [6]; [17] -16% | [6]; at 11.0 µM -7% | [6]; at 33.0 µM 45% | [7]; at 1.2 µM -44% | [7]; at 3.7 µM -36% | [7]; at 11.0 µM -20% | [8]; [17] -18% | [8]; [18] 4% | [10]; [17] 17% | [16]; at 1.2 µM -1% | [16]; at 3.7 µM -6% | [16]; [17] -8% | [16]; at 11.0 µM -15% | [16]; at 33.0 µM 58% | [11]; at 1.2 µM 5% | [11]; at 3.7 µM 5% | [11]; at 11.0 µM 0% | [11]; at 33.0 µM 31% | [12]; at 1.2 µM -42% | [12]; at 3.7 µM -37% | [12]; at 11.0 µM -22% | [12]; at 33.0 µM 16% | [13]; at 1.2 µM 22% | [13]; at 3.7 µM 18% | [13]; at 11.0 µM 20% | [13]; at 33.0 µM 64% | [14]; [17] -3% | [15]; at 1.2 µM -4% | [15]; at 3.7 µM -9% | [15]; at 11.0 µM 1%
active: [1]; at 33.0 µM 81% | [1]; at 100.0 µM 98% | [2]; at 100.0 µM 98% | [3]; at 100.0 µM 84% | [4]; at 100.0 µM 98% | [5]; at 33.0 µM 84% | [5]; [18] 89% | [5]; at 50.0 µM 89.9% | [5]; at 100.0 µM 97% | [6]; [18] 82% | [6]; at 50.0 µM 92% | [6]; at 100.0 µM 98% | [7]; at 33.0 µM 77% | [7]; at 100.0 µM 98% | [8]; at 50.0 µM 91.5% | [10]; [18] 75% | [10]; at 50.0 µM 87.8% | [16]; [18] 73% | [16]; at 50.0 µM 89.2% | [16]; at 100.0 µM 96% | [11]; at 100.0 µM 98% | [12]; at 100.0 µM 97% | [13]; at 100.0 µM 99% | [14]; [18] 85% | [14]; at 50.0 µM 86.8% | [15]; at 33.0 µM 83% | [15]; at 100.0 µM 98%
